# Compound activity as filed in PubChem BioAssay.
# An excerpt weighted towards active compounds, which were near 2.5% of everything screened.
# D2 PAM-1: HTS Assay for Positive Allosteric Modulators of the Human D2 Dopamine Receptor: Primary Screen for Potentiators; D(2) dopamine receptor (Homo sapiens), P14416; AID 485347, 2010; HEK293 T-REx D2, calcium flux, EC20 dopamine potentiation; 340,000 compounds, 0.34% hits; potentiation, % at 10 µM;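 active means potentiation over 3 SD above the plate norm, cut at about 30% in these data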; further: 0% is about no effect
# Target sequence (P14416 whole entry, looked up): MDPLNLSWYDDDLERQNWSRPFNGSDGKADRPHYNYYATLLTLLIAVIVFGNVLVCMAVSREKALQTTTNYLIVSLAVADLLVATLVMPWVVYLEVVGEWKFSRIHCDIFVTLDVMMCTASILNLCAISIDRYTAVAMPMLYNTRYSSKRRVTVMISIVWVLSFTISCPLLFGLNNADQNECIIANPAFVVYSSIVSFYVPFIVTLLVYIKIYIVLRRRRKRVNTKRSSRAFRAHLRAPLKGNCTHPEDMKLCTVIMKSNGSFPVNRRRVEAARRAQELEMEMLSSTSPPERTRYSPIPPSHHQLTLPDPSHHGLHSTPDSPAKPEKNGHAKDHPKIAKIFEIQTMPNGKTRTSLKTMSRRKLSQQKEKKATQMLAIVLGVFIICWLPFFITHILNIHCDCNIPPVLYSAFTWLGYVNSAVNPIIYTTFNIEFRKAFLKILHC
#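 Calcium flux readout, no-wash dye, 1 read/s. Inducible HEK293 Trex D2 line, overnight 30 C. Compound alone 180 s (agonist flags), then EC20 dopamine, another 180 s to score potentiation.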
# D2 PAM-2: Beta-Arrestin HTS for Positive Allosteric Modulators of the Human D2 Dopamine Receptor: Potentiators. 360,000 compounds, 0.23% hits. DiscoveRx D2 beta-arrestin cells, luminescence, 90 min; 100% = 57 uM dopamine signal. D(2) dopamine receptor (Homo sapiens), P14416. potentiation, % (concentration not given with the values); in the data active means potentiation above about 50%; inconclusive means mostly about 30% to 49%
#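 PathHunter beta-arrestin assay in DiscoveRx D2 cells. Compounds were added with an EC20 of dopamine (50 nM final) for 90 min at 37 deg C. Luminescence was read 1 h after detection reagent, with 57 uM dopamine as the EC100 control.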
# D2 ag-1: Beta-Arrestin HTS for Positive Allosteric Modulators of the Human D2 Dopamine Receptor: Agonists; DiscoveRx PathHunter D2 beta-arrestin, luminescence, 90 min; 100% = 57 uM dopamine signal; activation, % (no concentration beside the values); 360,000 compounds, 0.084% hits; AID 624465, 2012; in the data active means activation above about 40%; inconclusive means between about 15% and that limit
#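 Agonist mode: compounds alone added to overnight-plated D2 PathHunter cells for 90 min at 37 C, with 57 uM final dopamine (EC100) defining full response. Beta-arrestin recruitment detected by chemiluminescent reagent, read after 1 h at ambient temperature.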
# D2 antag: HTS Assay for Allosteric Antagonists of the Human D2 Dopamine Receptor: Primary Screen for Antagonists. HEK293 TREx D2 cells, calcium flux, dopamine EC80. inhibition, % at 10 µM. 340,000 compounds, 2% hits. AID 485344, 2010; in the data active means inhibition above about 30%; inactive means below that, where a call was filed; further: 0% is about no effect
#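 Read-out: kinetic calcium fluorescence (1 cycle/s) in inducible HEK293 T-REx D2 cells after an EC80 dopamine addition that followed 180 s compound preincubation. Loss of the dopamine response indicates antagonism.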
# Anesthetic bind: qHTS Assay for Identification of Novel General Anesthetics; apoferritin/1-aminoanthracene competitive binding, fluorescence; AID 485281, 2010; 350,000 compounds, 0.074% hits; Potency, µM (top dose mostly 77.5 µM), for inactives: at the top dose activity change, negative = displacement, actives largely listed as inhibitors; active means well fitted inhibition curve with a large enough effect; inconclusive means small, poorly fitted or top-dose-only effect; inactive means no such curve, though single readings can be large or run the other way; further: potency means the concentration at half of the fitted maximal effect; on the % scale 0 is the no-effect control and ±100 the full control effect; nearly all actives have a fitted effect of over 20% in size
# Target sequence (P02791 2-175 limits assumed): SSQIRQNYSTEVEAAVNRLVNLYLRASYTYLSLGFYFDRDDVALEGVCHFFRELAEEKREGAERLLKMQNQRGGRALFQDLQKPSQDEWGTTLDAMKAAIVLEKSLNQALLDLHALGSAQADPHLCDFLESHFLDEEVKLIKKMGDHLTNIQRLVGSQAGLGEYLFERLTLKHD
#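 Steps: apoferritin (10 uM) was premixed with half-saturated 1-AMA in PBS, compounds were pin-transferred, plates stood 10 min at room temperature, fluorescence was read at 380/535 nm, and curves were fitted with a Hill equation.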
# D2 ag-2: HTS Assay for Allosteric Agonists of the Human D2 Dopamine Receptor: Primary Screen for Agonists. 340,000 compounds, 0.53% hits. AID 485358, 2010. HEK293 T-REx D2 cells, calcium flux agonist mode. D(2) dopamine receptor (Homo sapiens), P14416. activation, % at 2 µM;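 active means activation over 3 SD above normal in the single-dose calcium agonist read, cut at about 30% in these data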; further: 0% is about no effect
#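 Calcium-flux readout, 1 cycle/sec over 180 s following compound pin transfer, in inducible HEK293 Trex D2 cells (force-coupled); dopamine controls included. Positive calcium responses during this window marked compounds as potential agonists.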
# Starred values were filed as active, the others as inactive; ? = inconclusive; / = no result given.
SMILES,D2 PAM-1,D2 PAM-2,D2 ag-1,D2 antag,Anesthetic bind,D2 ag-2
CCN(CC(=O)NCc1cccs1)C(=O)c1cc(S(=O)(=O)N2CCOCC2)ccc1C,-4,-5,-4,14,-5%,1
CC(C)C(=O)N(c1cc2sc(=O)oc2c2ccccc12)S(=O)(=O)c1cccs1,-7,75*,?,-12,?,1
O=C(NC(=O)N1CCN(c2cccc(Cl)c2)CC1)c1ccc(Cl)cc1,-17,-29,6,57*,?,4
CCOc1ccc(C(=O)CCC(=O)NNC(=O)CCN2CCN(c3ccccc3)CC2)cc1,/,-13,10,/,/,/
Cn1c(SCC(=O)N2c3ccccc3CCc3ccccc32)nnc1-c1ccc(O)cc1,1,-9,-1,4,-18%,0
COc1ccc(C(=O)NCC(=O)N/N=C(\C)Cc2ccccc2)cc1,-7,-10,-3,-12,?,1
O=C(CNC(=O)c1cccc(-n2cnnn2)c1)Nc1ccc(F)c(F)c1,-20,-2,-2,38*,/,0
CC(C)N(Cc1ccccc1)C(=O)COC(=O)C1CCN(c2ccc(C(F)(F)F)cn2)CC1,-11,-6,-5,3,/,1
CCCN(CC(=O)Nc1ccccc1C)C(=O)c1cc(C)oc1C,-9,-4,3,-4,/,1
CCOC(=O)CSc1nc2sc3c(c2c(=O)[nH]1)CCCC3,0,-7,1,6,-16%,0
Cc1ccc(OCc2ccc(C(=O)Nc3nccs3)o2)cc1C,/,-12,0,/,?,/
CCC(C)c1ccccc1N1CC(C(=O)N2CCN(S(=O)(=O)c3cccc([N+](=O)[O-])c3)CC2)CC1=O (configuration not stated),-8,8,4,36*,/,1
CN1CCN(CC(=O)N2c3ccccc3Sc3ccccc32)CC1,-16,-16,2,-15,1%,1
O=C1c2cccc3c(N4CCCCC4)ccc(c23)C(=O)N1c1ccccc1O,-5,-8,-3,8,-2%,36*
O=C(Cn1nnc2c(cnn2-c2ccc(F)cc2)c1=O)OC1CCCCC1,-2,-24,-4,-5,13µM*,0
O=C(Nc1ccnn1C1CCN(C/C=C/c2ccccc2)CC1)c1ccccc1Cl,-25,-14,?,80*,-14%,83*
Cc1ccc(C)c(S(=O)(=O)NCc2ccc3c(c2)OCO3)c1,8,-4,5,3,-14%,-1
COc1cc(CC(NC(C)=O)C(=O)NC2CCN(C(=O)C3CC3)CC2)cc(OC)c1 (configuration not stated),7,-11,-5,33*,-1%,0
CCN(CC)c1ccc(NC2=C(Cl)C(=O)c3ccccc3C2=O)cc1,1,60*,10,13,4%,0
COC(=O)c1cccc(NC(=O)c2ccc3c(c2)C(=O)N(C(C)(C)C)C3=O)c1,2,-4,1,2,-14%,0
CN1/C(=C\C=C(/C#N)C(=O)Nc2ccc(Cl)cc2)C(C)(C)c2ccccc21,-20,-16,-2,9,3%,40*
CCN(CC)S(=O)(=O)c1ccc2c(c1)c(=O)c(C(=O)NCCN(C)CCc1ccccc1)cn2C,-20,-15,0,12,1%,1
Cn1c(=O)c(NCCc2ccccc2)c2c3c(cccc31)C(=O)c1ccccc1-2,-11,-6,0,72*,42%,87*
COc1ccc(OC)c(NC(=O)C2CC(=O)n3ncnc3N2)c1 (configuration not stated),33*,-8,0,8,28%,1
COc1ccc(-n2ccn(Cc3ccccc3Cl)c(=O)c2=O)cc1OC,-9,/,/,/,4%,0
SMILES,D2 PAM-1,D2 PAM-2,D2 ag-1,D2 antag,Anesthetic bind,D2 ag-2
CCN1CCN(CCCNC(=O)Cn2c(-c3cccs3)cc3ccccc32)CC1,-3,/,/,/,-10%,-1
CC(NCC(O)c1ccc([N+](=O)[O-])cc1)C12CC3CC(CC(C3)C1)C2 (configuration not stated),20,-7,-7,38*,2%,0
CC(C)n1nc(C(=O)Nc2cccc(S(=O)(=O)NCc3ccco3)c2)c2ccccc2c1=O,9,-9,3,3,0%,-1
Cc1ccc(NC(=O)Cn2cccc2)cc1Cl,5,-14,-3,-13,5%,-2
O=C(CN(CCN1CCOCC1)C(=O)Cn1nnc(-c2ccc(F)cc2)n1)NC1CCCCC1,6,-6,-4,71*,-11%,1
S=C(Nc1ccc(Cl)cc1)NC1CC2CCC(C1)N2Cc1ccccc1 (configuration not stated),-28,-24,4,93*,-15%,3
O=C(COC(=O)CCc1c[nH]c(=O)[nH]1)Nc1cccc(Cl)c1,3,-6,-3,35*,10%,2
COc1ccc(NC(=O)c2ccc(-c3ccccc3C(F)(F)F)o2)cc1,-23,-32,-3,49*,-23%,0
c1ccc2c(c1)CCc1c-2nc2ccccc2c1N1CCOCC1,-14,-16,-4,37*,-10%,1
CCc1nnc(NC(=O)COc2ccc3c(c2)OCO3)s1,30*,-1,3,12,8%,0
Cc1ccc(C(=O)CCS(=O)(=O)c2ccc(Cl)cc2)cc1,7,-10,-4,3,-6%,-1
COc1ccc(-c2cc3c(=O)n(CC(=O)NCCCN4CCN(Cc5ccccc5)CC4)ncn3n2)cc1,-32,-18,-7,37*,6%,1
O=C(c1cc2sccc2n1Cc1ccccc1)N1CCCc2ccccc21,/,-12,0,/,2%,/
CCOC(=O)C1(Cc2ccccc2)CCN(Cc2cnn(-c3ccccc3)c2)CC1,-18,-17,-5,33*,-8%,-1
CC(NC(=O)CN1C(=O)NC2(CCCC2)C1=O)c1ccc2ccccc2c1 (configuration not stated),11,-10,-2,-8,/,0
CC(C)CC(NC(N)=O)C(=O)NCc1ccccc1Cl (configuration not stated),38*,-4,1,4,-9%,0
Nc1ccc(-c2c3ccc(=O)cc-3oc3cc(O)ccc23)cc1C(=O)O,-5,-14,-10,-33,51%,92*
CC(C)(C)c1ccc(-c2noc(CCC(=O)Nc3cccnc3)n2)cc1,-1,-1,5,36*,?,2
CSc1cccc(CN2CCN(Cc3ccccc3)C(CCO)C2)c1 (configuration not stated),-35,-8,-2,39*,-6%,-3
CC1(C)CC(=O)C=C(c2cc3ccccc3s2)C1,/,-6,-1,/,/,/
